Most compounds without a hit are left out; they make up all but 1.5% or so of the library.
BRCA1 expr act – qHTS Assay to Identify Small Molecule Activators of BRCA1 Expression; MCF7-BRCA1-FFLuc reporter, luminescence, 48 h; response scale: scaled: vehicle 0%, 10 µM genistein 100%; Potency, µM (doses to about 46.1 µM), most hits filed as activators; 380,000 tested, 1.1% active; also: nearly all actives have a fitted effect of over 80% in size
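Compounds are tested at multiple concentrations on MCF7 BRCA1-luciferase reporter cells seeded at 2000 per well; after 48 h, a single luminescence end-point is taken and curves fitted to the normalized data.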
mIDH1 inhibitor – qHTS for Inhibitors of mutant isocitrate dehydrogenase 1 (IDH1): qHTS; Potency, µM (highest dose often 76.6 µM), actives largely listed as inhibitors; 390,000 tested, 0.093% active; Isocitrate dehydrogenase [NADP] cytoplasmic (Homo sapiens), O75874; IDH1-R132H enzyme, NADPH consumption, diaphorase/resazurin fluorescence; also: nearly all actives have a fitted effect of over 65% in size
Target sequence (O75874 whole entry R132H, stated change not applied): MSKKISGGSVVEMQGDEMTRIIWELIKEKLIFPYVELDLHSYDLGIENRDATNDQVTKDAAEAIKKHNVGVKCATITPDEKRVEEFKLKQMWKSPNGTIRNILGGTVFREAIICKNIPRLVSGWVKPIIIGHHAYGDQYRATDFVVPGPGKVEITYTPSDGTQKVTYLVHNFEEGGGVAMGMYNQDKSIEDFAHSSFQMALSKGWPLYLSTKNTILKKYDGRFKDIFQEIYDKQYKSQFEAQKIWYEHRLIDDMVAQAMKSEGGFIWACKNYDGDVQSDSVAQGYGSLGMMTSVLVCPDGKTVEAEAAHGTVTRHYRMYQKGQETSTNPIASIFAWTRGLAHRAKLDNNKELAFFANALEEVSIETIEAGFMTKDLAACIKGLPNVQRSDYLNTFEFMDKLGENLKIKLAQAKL
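IDH1-R132H (0.5 ug/mL dispensed) in pH 7.5 Tris buffer was preincubated 30 min with compound, then given a substrate mix of 0.016 mM NADPH and 2 mM alpha-KG for 80 min at room temperature; remaining NADPH was read by diaphorase/resazurin fluorescence.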
gsp agonist – qHTS for Agonist of gsp, the Etiologic Mutation Responsible for Fibrous Dysplasia/McCune-Albright Syndrome: qHTS; gsp mutant cells, cAMP HTRF, 30 min; Potency, µM (highest dose often 76.9 µM), actives largely listed as activators; 340,000 tested, 0.13% active; AID 624287, 2012; active = well fitted activation curve with a large enough effect; inconclusive = small, poorly fitted or top-dose-only effect, or another doubt; inactive = no such curve, though single readings can be large or run the other way; cell line not stated here;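 also: phosphodiesterase inhibitor Ro 20-1724 added with compounds to block cAMP breakdown; nearly all actives have a fitted effect of over 60% in size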
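Cells in DMEM/10% FBS with G418 were pretreated with compounds in DMSO plus […] (300 uM stock) for 30 min at 37C. cAMP was measured by HTRF (cAMP-d2 plus anti-cAMP antibody-K) after 30 min at room temperature.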
IL-2 act – qHTS of IL-2 Activators. activation, % (series mostly up to about 46 µM). 360,000 tested, 0.065% active. IL-2 activation reporter assay, cell-based qHTS; stimulated with anti-CD3/CD4/CD28 beads; in transgenic mouse T cells; in the data active = activation above about 50%; inconclusive = mostly about 30% to 49%
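Readout: EGFP and DsRed signals by fluorescent plate cytometry. Unstimulated transgenic mouse T cells received compound 60 min before antibody-bead stimulation, then incubated 18 h at 37 degrees C.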
gsp antagonist – qHTS for Antagonists of gsp, the Etiologic Mutation Responsible for Fibrous Dysplasia/McCune-Albright Syndrome: qHTS; Potency, µM (doses to about 76.9 µM), hits mostly inhibitors; gsp-mutant cells, cAMP HTRF, 30 min; 340,000 tested, 0.4% active; calls by dose curve; cell line not stated here;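 also: intracellular cAMP measured with PDE inhibitor Ro 20-1724 present during compound exposure; nearly all actives have a fitted effect of over 65% in size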
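HTRF cAMP measurement after 30 min RT detection following 30 min, 37C compound treatment alongside […] (added as 300 uM solution) in G418-selected cells seeded at 2000/well and grown 16–24 h.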
Hits are given with their value; 0 = inactive; ? = inconclusive; - = no result given; [ ] = dose if it differs, or a comment. Unless noted, calls follow the shape of the dose curve; as a rule, active = well fitted curve in the direction sought with a large enough effect; inconclusive = small, poorly fitted or top-dose-only effect, or another doubt; inactive = no such curve, though single readings can be large; an effect the other way counts as inactive or inconclusive.

SMILES | BRCA1 expr act | mIDH1 inhibitor | gsp agonist | IL-2 act | gsp antagonist
Cc1noc(NS(=O)(=O)c2ccc(NC(=O)CSc3n[nH]c(-c4ccccc4)n3)cc2)c1C | 0 | 0 | 0 | 0 | 0
N=c1oc2cc(O)ccc2cc1C(=O)Nc1ccc(Cl)cc1 | ? | 0 | ? | 0 | 40µM
Cc1noc(C)c1NC(=O)N(C)C[C@@H]1OCc2cnnn2CCCC(=O)N([C@H](C)CO)C[C@@H]1C | 0 | 0 | 0 | 0 | -
COC(=O)c1c(NC(=O)COc2cc(C)c(Cl)c(C)c2)sc2c1CCCC2 | - | 0 | - | - | -
O=C(N/N=C/c1c[nH]c2ccccc12)c1cccs1 | 0 | 0 | 0 | 0 | 0
CCCCc1ccc(-c2csc(/C(C#N)=C/c3ccc(C)o3)n2)cc1 | 0 | 0 | 0 | 0 | 0
CC1CCCN(S(=O)(=O)c2ccc3c(c2)c(=O)nc2ccc(Cl)cn23)C1 (configuration not stated) | 0 | 0 | ? | 0 | 39.8µM
CCCn1c(SCC(=O)N2CCc3ccccc3C2)nc2c1c(=O)n(C)c(=O)n2C | 0 | 0 | 31.6µM | 0 | 0
Clc1ccc(-c2cc(COc3ccccc3)on2)cc1 | 10µM | 0 | ? | 0 | 0
O=C(Cn1nnc(-c2ccc3c(c2)OCO3)n1)Nc1ccccc1C(=O)O | 11µM | 0 | 0 | 0 | 0
c1ccc(Cn2c(-c3ccco3)nc3nc4ccccc4nc32)cc1 | ? | 0 | 0 | 0 | 0
CCCS(=O)(=O)c1nc(S(=O)(=O)c2ccc(C)cc2)c(N2CCN(C)CC2)s1 | 0 | 0 | 3.2µM | 0 | 0
c1ccc(-c2noc(CC3CCCCC3)n2)nc1 | 7.1µM | 0 | 0 | 0 | 0
Cc1ccnc(N(C(=O)Nc2ccccc2)C2=NCC(C)(C)S2)c1 | 3.16µM | 0 | 0[15.4 µM] | 0 | 0
COc1cccc(-c2c(-c3ccccc3OC)ncn2Cc2cccc(-c3ccccc3)c2)c1 | - | - | - | 0 | -
CCCc1cc2c(=O)c(-c3ccccn3)coc2cc1OC | 5.6µM | 0 | 0 | 0 | 0
CCOc1cc(/C=C2\SC(=S)N(NS(=O)(=O)c3ccccc3)C2=O)ccc1O | 0 | 0 | 0 | 0 | 25µM
CCN(CC)CCNC(=O)C(=O)NCC(c1ccc2c(c1)OCO2)N1CCOCC1 (configuration not stated) | - | 0 | - | - | -
Brc1ccc(-c2cn3cccnc3n2)cc1 | 3.5µM | 0 | 0 | 0 | 0
Nc1ccc(CSc2ccc(Cl)cc2)c(Cl)c1 | 1.8µM | 0 | 0 | 0 | 0
COc1ccc(C)cc1NC(=O)Nc1ccc(C(=O)N2CCCC2)cc1 | 7.9µM | 0 | 0 | 0 | 0
COc1ccccc1CNCC(=O)Nc1ccc(N2CCOCC2)cc1 | 0 | 0 | ? | 0 | 0
O=C(c1ccc(CSc2ccc(Cl)cc2)o1)N1CCOCC1 | 0 | - | - | 0 | -
CC#CCCCC(=O)Nc1ccc(C(=O)O)cc1 | 0 | 0 | 0 | 0 | 0
O=C(Nc1ccc(Cl)c(Cl)c1)Oc1ccc(NC(=O)c2ccco2)cc1 | 0 | 0 | 0 | 0 | 40µM
SMILES | BRCA1 expr act | mIDH1 inhibitor | gsp agonist | IL-2 act | gsp antagonist
CCOC(=O)c1sc(=NC(=O)c2ccco2)n(C)c1C | 0 | 0 | 0[15.4 µM] | 0 | 0
Clc1ccc(-c2nc(CSc3ccccn3)cs2)cc1 | 10µM | 0 | ? | 0 | -
COc1ccc(OCCn2c(=O)sc3ccccc32)cc1 | 10µM | 0 | 0[15.4 µM] | 0 | 0
O=C(NCc1ccc2c(c1)CCN2C(=O)c1ccc(Cl)cc1)c1ccco1 | - | 0 | - | - | -
COc1ccc(OC)c(C2C(C(=O)c3cc4ccccc4o3)=C(O)C(=O)N2c2cc(C)on2)c1 (configuration not stated) | 0 | 0 | 14.1µM | 0 | 0
COc1ccc2[nH]c3c(N4CCN(Cc5ccc6c(c5)OCO6)CC4)ncnc3c2c1 | 0 | 0 | 0 | 0 | 40µM
O=C(CN1C(=O)NC2(CCCCCC2)C1=O)c1ccc2c(c1)OCCO2 | 2.8µM | 0 | 0 | 0 | 0
CCOC(=O)Cn1c(=S)[nH]c2c(oc3ccc(Cl)cc32)c1=O | 0 | 0 | 10µM | 0 | 0
O=c1c2ccccc2nc(-c2ccco2)n1Cc1ccccc1 | 7.94µM | 0 | 0 | 0 | 0
Cc1ccc2c(c1)sc1nc(=O)n(-c3ccc(Cl)cc3)c(=O)n12 | 0 | 0 | 0 | 0 | 0
O=C(O)c1ccccc1Nc1ccccc1C(=O)O | 0 | 0 | ? | 0 | 0
CCc1ccc2nc(N(Cc3cccnc3)C(C)=O)sc2c1 | - | 0 | - | - | -
CNC(=S)N(Cc1ccco1)Cc1cc2cc(OC)c(OC)cc2[nH]c1=O | 0 | 0 | 0[15.4 µM] | 0 | 6.3µM
Cc1ccc(NC(=O)N2CCCCCC2)cc1 | 7.9µM | 0 | 0 | 0 | 0
Cc1cc(C)c2c(c1)C1C=CCC1C(C(=O)O)N2 (configuration not stated) | 0 | - | - | - | -
COc1cc(C(=O)NC2=NCCS2)cc(OC)c1OC | 0 | 0 | 0 | 0 | 0
CC1(C(=O)NS(=O)(=O)c2cccs2)CCN1C(=O)C1CCCCC1 (configuration not stated) | 0 | - | - | 0 | -
CC(=O)NC1=CC(=O)c2nonc2C1=O | 0 | - | - | - | -
N#C/C(=C\c1cccs1)C(=O)Nc1nccs1 | 14µM | 0 | 0[15.4 µM] | 0 | 0
Cc1cn([C@H]2C[C@H](O)[C@@H](/C=C/C(=O)N3CCN(Cc4ccc(F)cc4)CC3)O2)c(=O)[nH]c1=O | 0 | - | - | 0 | -
COc1cccc(CCNC(=O)c2cc(COc3ccc(C)c(C)c3)on2)c1OC | 5.6µM | 0 | 0 | 0 | -
CCc1ccc(OCC(=O)N(Cc2ccc(OC)cc2)C2CCS(=O)(=O)C2)cc1 (configuration not stated) | - | 0 | - | - | -
Cn1c(=O)oc2cc(S(=O)(=O)N3CCCC(C(=O)NCc4ccc(F)cc4)C3)ccc21 (configuration not stated) | 0 | 0 | - | - | -
O=S(=O)(Cc1cc(-c2ccc(Cl)cc2)no1)c1ccccc1 | ? | 0 | ? | 0 | 0
Oc1c(C(Nc2ccccn2)c2ccccc2)ccc2cccnc12 (configuration not stated) | 0 | - | - | - | -
Cc1nnc(N2CCCC(C(=O)NCCc3ccccc3)C2)c2nn(-c3ccccc3)c(C)c12 (configuration not stated) | - | 0 | - | - | -
C=CCN1N=C(/C=C/c2ccc(C)cc2)CCC1=O | 11.2µM | 0 | 0[15.4 µM] | 0 | -
